Screening results (PubChem)
Only some compounds are listed: those with a hit (about 5% of all), similar ones and a draw of the others.
SENP8 block-1 – SENP8 (human) protease inhibition; recombinant SENP8, Nedd8 substrate fluorescence; inhibition, % at 20 µM; 0.64% of 360,000 active; AID 602440; in the data active = inhibition mostly above about 40%, no sharp cut-off; inactive = mostly below about 27%
Target sequence (Q96LD8 whole entry, looked up): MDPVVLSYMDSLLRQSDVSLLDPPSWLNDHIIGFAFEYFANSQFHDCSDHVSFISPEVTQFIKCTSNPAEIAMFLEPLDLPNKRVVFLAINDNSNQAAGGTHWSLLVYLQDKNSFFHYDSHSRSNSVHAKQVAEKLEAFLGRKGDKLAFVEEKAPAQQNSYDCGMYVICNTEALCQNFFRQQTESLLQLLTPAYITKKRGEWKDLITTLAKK
AHR act – activators of human aryl hydrocarbon receptor. P35869. AHR-responsive luciferase reporter cells, luminescence. activation, % at 5 µM. 2.5% of 320,000 active. AID 2796; in the data active = activation above about 47%;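 also: 0% = vehicle wells and 100% = reference agonist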
SENP6 block – SENP6 protease inhibition; Q9GZR1; Recombinant SENP6 catalytic domain, aminoluciferin luminescence; inhibition, % at 10 µM; 1.8% of 330,000 active; AID 2599;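 active = inhibition above about 50% at the single tested dose, limit read from the data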;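 also: plate controls were DMSO wells with enzyme for no effect and DMSO wells lacking enzyme for full effect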
EBI2 block – blocks human EBI2 receptor beta-arrestin signaling; inhibition, % at 5 µM; P32249; EBI2 beta-arrestin recruitment, luminescence, 7a,25-OHC stimulated; 0.81% of 360,000 active; in the data active = inhibition above about 38%;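 also: enzyme fragment complementation signal reports receptor beta-arrestin coupling in cells; 0% = agonist plus DMSO wells and 100% = wells without agonist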
SENP8 block-2 – inhibitors of human SENP8 protease. Q96LD8. purified SENP8, Z-RLRGG-aminoluciferin cleavage, luminescence. inhibition, % at 10 µM. 1.2% of 330,000 active. AID 2540; in the data active = inhibition above about 50%
SENP7 inh – inhibitors of human SENP7 protease | recombinant SENP7, Z-RLRGG-aminoluciferin luminescence, 40 min | inhibition, % at 5 µM | 1.5% of 330,000 active | AID 434973;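 active = inhibition above about 50% at the single test dose, limit read from the data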;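 also: plate controls were DMSO with enzyme for no effect and no enzyme buffer wells for full effect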
Target sequence (Q9BQF6 706-1050 limits assumed): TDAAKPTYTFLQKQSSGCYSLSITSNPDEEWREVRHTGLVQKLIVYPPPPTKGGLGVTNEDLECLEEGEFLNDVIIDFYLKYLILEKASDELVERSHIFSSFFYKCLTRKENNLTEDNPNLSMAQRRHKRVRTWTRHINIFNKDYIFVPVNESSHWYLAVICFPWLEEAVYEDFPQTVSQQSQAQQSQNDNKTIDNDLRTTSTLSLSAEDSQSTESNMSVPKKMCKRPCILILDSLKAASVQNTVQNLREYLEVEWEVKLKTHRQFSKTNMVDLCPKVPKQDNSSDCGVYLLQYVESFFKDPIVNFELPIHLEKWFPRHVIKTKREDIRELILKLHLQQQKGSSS
SENP8 confirm – confirmation of human SENP8 protease inhibitors | shares compounds with SENP7 inh | Recombinant SENP8, Z-RLRGG-aminoluciferin luminescence, 60 min | inhibition, % at 12.5 µM | 40% of 6,200 active;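 active = mean inhibition across replicates above about 50%, limit read from the data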
SENP6 confirm – human SENP6 inhibition, confirmed; shares compounds with SENP7 inh; inhibition, % at 12.5 µM; recombinant SENP6, Z-RLRGG-aminoluciferin luminescence; AID 488915; 58% of 6,200 active
SENP7 confirm – human SENP7 inhibition, confirmed; shares compounds with SENP7 inh; recombinant SENP7, Z-RLRGG-aminoluciferin luminescence, 40 min; inhibition, % at 12.5 µM; 69% of 6,200 active; AID 488917
Casp3 SENP sel – inhibits human caspase-3 in SENP selectivity test. inhibition, % at 12.5 µM. 60% of 6,200 active. purified caspase-3, Z-DEVD-aminoluciferin luminescence, 60 min. shares compounds with SENP7 inh;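 active = mean inhibition above about 50%, limit read from the data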;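 also: plate controls were enzyme with DMSO for no effect and wells without caspase-3 for full effect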
Luc interf – counter-screen for SENP inhibitors: luminescence interference; shares compounds with SENP7 inh; Pre-incubated SENP8/Z-RLRGG-aminoluciferin, luciferase luminescence interference; inhibition, % at 12.5 µM; 39% of 6,200 active; AID 488919;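 active = mean inhibition above about 50% when retested at one dose, limit read from the data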;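 also: plate controls were DMSO wells with completed reaction for no effect and substrate without enzyme for full effect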
The depositor's hits bear a star; nt = no result given.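 The calls were made as follows, unless noted: active = mean inhibition above about 50% in the one-dose retest (limit read from the data); inactive = the rest.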

SMILES | SENP8 block-1 | AHR act | SENP6 block | EBI2 block | SENP8 block-2 | SENP7 inh | SENP8 confirm | SENP6 confirm | SENP7 confirm | Casp3 SENP sel | Luc interf
Nc1ncnc2c1c(-c1ccc(Oc3ccccc3)cc1)cn2C1CCCC1 | -8 | 7 | 0 | 20 | 3 | -4 | nt | nt | nt | nt | nt
CSc1nc2ccc(NC(=O)c3cc4ccccc4o3)cc2s1 | -184 | 3 | 5 | 13 | 69* | 93* | -5 | 60* | 84* | 42 | 0
CCOc1ccc(OCC(=O)Nc2nccs2)cc1 | 18 | 15 | 97* | 2 | 95* | 98* | 97* | 97* | 102* | 98* | 88*
O=[N+]([O-])c1ccc2nc(-c3ccncc3)[nH]c2c1 | 20 | 22 | 78* | -9 | 64* | 51* | 39 | 60* | 88* | 86* | 74*
CC(=O)OCCNc1cc(SC(C)C)c2nonc2c1[N+](=O)[O-] | 25 | 2 | 56* | 9 | 10 | 13 | 8 | 5 | 10 | 6 | 1
Cc1cc(NS(=O)(=O)c2ccc(NC(=O)Nc3ccccc3)cc2)no1 | 20 | 0 | 54* | 3 | 23 | 33 | 34 | 30 | 67* | 69* | 30
O=C(NC(=S)/C(=C1\CCCCCN1)[N+](=O)[O-])c1ccccc1 | 14 | 22 | 60* | -9 | 57* | 60* | 77* | 71* | 93* | 74* | 10
CC(=O)Oc1ccc2cc(-c3ccccc3)c(=O)oc2c1 | -297 | 0 | 93* | -7 | 86* | 85* | 13 | 42 | 50* | 48 | 35
COc1ccc2nc3n(c(=O)c2c1)-c1ncccc1C(=O)NC3Cc1ccccc1 (configuration not stated) | -12 | nt | nt | -2 | nt | nt | nt | nt | nt | nt | nt
O=C(Nc1nc2ccccc2[nH]1)c1ccccc1OC(F)F | -250 | 51* | 91* | 8 | 84* | 91* | 87* | 88* | 100* | 95* | 90*
CCOC1=C2[C@@H](CN(S(=O)(=O)c3ccccc3C)[C@H]2c2ccc(Cl)cc2)[C@H]2C(=O)NC(=O)[C@H]2C1 | 14 | nt | nt | -7 | nt | nt | nt | nt | nt | nt | nt
CC(NC(=O)c1cnccn1)c1ccc(S(N)(=O)=O)cc1 (configuration not stated) | 12 | -1 | -3 | -15 | 5 | -1 | nt | nt | nt | nt | nt
CCCC1CCC(c2ccc(OCC)cc2)=CC1=O (configuration not stated) | 6 | nt | 65* | 11 | 42 | 28 | 20 | 24 | 71* | 34 | 39
COCCN(C(=O)C1CC(=O)N(Cc2ccc(C)cc2)C1)c1c(N)n(CC(C)C)c(=O)[nH]c1=O (configuration not stated) | 9 | 1 | 13 | 0 | -5 | 5 | nt | nt | nt | nt | nt
Cc1ccccc1N(C(=O)CNC(=O)c1ccco1)C(C(=O)NC1CCCCC1)c1cccnc1 (configuration not stated) | 15 | -1 | -5 | 2 | 12 | 9 | nt | nt | nt | nt | nt
COc1cc(N)c(C(=O)c2nccc3cc(OC)c(OC)cc23)cc1OC | 16 | 10 | -16 | 8 | -9 | 13 | nt | nt | nt | nt | nt
COc1ccc(/C=N/NS(=O)(=O)c2ccc(C)cc2)cc1OC(=O)c1ccccc1 | 10 | 4 | 2 | 11 | 9 | 3 | nt | nt | nt | nt | nt
COc1cccc(/C=N/Nc2ccccc2C(=O)O)c1O | 10 | 32 | 93* | -12 | 88* | 79* | 94* | 94* | 99* | 92* | 93*
O=C(CNCc1cccs1)Nc1ccc(N2CCCCCC2)cc1 | 27 | 5 | -5 | 7 | -10 | -4 | nt | nt | nt | nt | nt
CCOc1ccc(C(=O)Nc2nc(C)c(C(=O)OC)s2)cc1 | -113 | -7 | 54* | 1 | 43 | 92* | 31 | 30 | 36 | 50 | 12
COc1ccc(-n2nnnc2C(c2cccs2)N2CCN(C/C=C/c3ccccc3)CC2)cc1 (configuration not stated) | 12 | nt | nt | 42 | nt | nt | nt | nt | nt | nt | nt
Cc1noc(C)c1COc1cccc(C(=O)Nc2ccc(OCc3ccccc3)cc2)c1 | 26 | -4 | 57* | 8 | 16 | 34 | 9 | 7 | 4 | 4 | -6
O=C(/C=C/Nc1ccc(F)c(Cl)c1)c1ccccc1 | -189 | 14 | 71* | 0 | 34 | 65* | 19 | 40 | 87* | 58* | 17
CC(=O)Nc1ccc(-c2csc(Nc3ccccn3)n2)cc1 | -6 | 5 | 87* | 2 | 75* | 73* | 74* | 79* | 96* | 60* | 86*
Nc1nc(Nc2ccccc2)nc2ccccc12 | 18 | 42 | 94* | -17 | 91* | 97* | 97* | 98* | 103* | 97* | 96*
SMILES | SENP8 block-1 | AHR act | SENP6 block | EBI2 block | SENP8 block-2 | SENP7 inh | SENP8 confirm | SENP6 confirm | SENP7 confirm | Casp3 SENP sel | Luc interf
O=C(CNc1cccc2ccccc12)N/N=C/c1ccc(C(=O)O)cc1 | -199 | 10 | 71* | 4 | 58* | 30 | -8 | -3 | -5 | 4 | 3
Cc1cccc(C#Cc2ccccc2)n1 | 5 | 1 | 91* | 0 | 84* | 90* | -8 | 73* | 96* | 82* | 8
O=C(CN1CCN(S(=O)(=O)c2ccc(Br)s2)CC1)NCC1CCCCC1 | 16 | nt | nt | -3 | nt | nt | nt | nt | nt | nt | nt
COC(=O)c1ccc(OC(=O)/C=C/c2ccco2)cc1 | 15 | 0 | 83* | -18 | 78* | 77* | 84* | 86* | 73* | 74* | 45
COc1ccc2c(c1)[C@H]1[C@H](CO2)[C@H](c2ccccc2)[C@]2(C)C(=O)N[C@H](C)C(=O)N12 | -17 | 0 | -12 | 0 | -6 | 4 | nt | nt | nt | nt | nt
CCOC(=O)C(=CNc1cscc1S(=O)(=O)C(C)C)C(=O)OCC | -21 | 4 | -14 | 3 | -1 | -1 | nt | nt | nt | nt | nt
COc1ccc2cc(-c3csc(-c4cccnc4)n3)ccc2c1 | -134 | 2 | 5 | 10 | -13 | 67* | 17 | 12 | 15 | 10 | 0
CCOc1ccc(-c2nc(N)ncc2Oc2ccc(OC)cc2)c(O)c1 | 11 | 8 | -1 | 27 | -4 | 4 | nt | nt | nt | nt | nt
Nc1c(-c2ccccc2)cnn1-c1ccc(C(=O)O)cc1 | 5 | 8 | -1 | 2 | 27 | 53* | 45 | 41 | 76* | 66* | 60*
Oc1ccc(N=Nc2c(O)ccc3ccccc23)cc1 | 9 | 79* | 69* | 23 | 64* | -5 | 67* | 68* | 72* | 12 | 18
CSc1ccccc1NC(=O)CSCc1nc2sc(C)c(C)c2c(=O)[nH]1 | -14 | 4 | 1 | 0 | -5 | -14 | nt | nt | nt | nt | nt
COc1cc(C(C(=O)NC2CCCC2)N(C(=O)Cc2cccs2)C2CC2)cc(OC)c1OC (configuration not stated) | 0 | 0 | 3 | -2 | 0 | -4 | nt | nt | nt | nt | nt
COc1ccc(NC(=O)c2ccc(S(=O)(=O)N3CCCC3)cc2)cc1OC | 8 | 2 | -17 | -6 | 0 | -5 | nt | nt | nt | nt | nt
